Test [1] in a line: Cell Viability - HUV-EC-C (AID 542).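 Further: cells exposed to compound for 40 hours; on the % scale 0 is the no-effect control and ±100 the full control effect; nearly all actives have a fitted effect of over 35% in size.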 The essentials:
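Concentration-dependent ATP loss in HUV-EC-C cells is the measure. Exposure lasts 40 hr at 37 °C; luminescence follows CellTiter-Glo addition, and Hill fits give AC50.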

A short description of test [2]: Cell Viability - SH-SY5Y (AID 544).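 Further: cells exposed to compound for 40 hours; 0% = DMSO alone and -100% = 100 µM tamoxifen; nearly all actives have a fitted effect of over 55% in size.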 The following applies: SH-SY5Y neuroblastoma cell viability; viability change, negative = cytotoxic: at 92.2 µM (top of the series). The essentials: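 Quantitative HTS in SH-SY5Y neuroblastoma cells, 40 hr treatment at 37 °C, ATP content by luciferase luminescence; AC50 from Hill fits.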
Test [3] in a line: Cell Viability - Renal Proximal Tubule (AID 545).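 Further: cells exposed to compound for 40 hours; 0% = DMSO only and -100% = 100 µM tamoxifen; nearly all actives have a fitted effect of over 40% in size.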 The essentials: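 Primary rat renal proximal tubule cells (1000/well) were treated with compounds for 40 hr at 37 °C in complete medium. Intracellular ATP was measured by CellTiter-Glo luminescence, and AC50 values came from Hill-equation fits of concentration-response data.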
Test [4] can be described thus: Cell Viability - Mesenchymal (AID 546).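 Further: cells exposed to compound for 40 hours before reading; 0% = DMSO only and -100% = 100 µM tamoxifen.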 The essentials: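 In this qHTS cytotoxicity format, glomerulus-derived human mesenchymal kidney cells received compound for 40 hr, then luciferase-based ATP quantitation. Concentration-response data were fitted with the Hill equation.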
Test [5] is described as follows: Cell Viability - LYMP2-011 (AID 969).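 Further: cells exposed to compound for 24 hours; 0% = DMSO only and full inhibition = 92 µM tetraoctylammonium bromide; nearly all actives have a fitted effect of over 60% in size.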 The essentials:
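Cells seeded at 2500 per well rest 5 hr before compound addition, then incubate 24 hr at 37 C. CellTiter-Glo reagent is added for 30 min at room temperature before luminescence detection.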

Test [6] is described as follows: Cell Viability - LYMP2-002 (AID 977).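 Further: compound exposure lasted 24 h at 37 °C; plate controls were DMSO only for no effect and 92 µM tetraoctylammonium bromide for full effect.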 The essentials: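 In this qHTS viability screen, 2500 human lymphoblastoid cells per well receive compound for 24 hr at 37 C, and luciferase-based ATP luminescence gives the viability signal. Tetraoctylammonium bromide serves as positive control.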
The nature of test [7]: Cell Viability - LYMP2-010 (AID 981).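 Further: cells exposed to compound for 24 hours at 37 °C; on the % scale 0 is the no-effect control and ±100 the full control effect; nearly all actives have a fitted effect of over 55% in size.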 The essentials: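 This 24 hr viability screen uses LYMP2-010 lymphoblastoid cells, quantifies ATP via luciferase luminescence, and derives AC50 from Hill fits of qHTS concentration-response data.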
The target in test [8] is Peroxisome proliferator-activated receptor delta (Homo sapiens) (UniProt Q03181). Put plainly: qHTS assay for small molecule agonists of peroxisome proliferator-activated receptor delta signaling (AID 588534; calls by dose curve;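 further: 0% = DMSO basal wells and 100% = positive control agonist at 10 µM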). The essentials:
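EC50 and efficacy values derive from Hill fits of a concentration series in a beta-lactamase reporter cell assay. Exposure is 18 hrs at 37 C, with CCF4 fluorescence as the readout.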

Test [9] has as its target Retinoic acid receptor RXR-alpha (Homo sapiens) (UniProt P19793). Briefly: qHTS assay for small molecule agonists of retinoid X receptor alpha signaling (AID 588544; calls by dose curve;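 further: 0% = DMSO basal wells and 100% = reference agonist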).
The target is the same in test [10]. Briefly: qHTS assay for small molecule antagonists of retinoid X receptor alpha signaling (AID 588546; active means well fitted inhibition curve with a large enough effect in the signal ratio, with a control signal flat, not every such curve was filed as active; the % refers to the signal ratio;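 further: cells stimulated with 9-cis-retinoic acid as agonist; on the % scale 0 is the no-effect control and ±100 the full control effect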). Particulars: HEK293T RXRa-UAS-bla, beta-lactamase ratio, antagonist mode. The essentials:
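Beta-lactamase reporter inhibition, read as CCF4 fluorescence ratio (ex 405, em 460/530 nm) after 2 h at RT. HEK293T UAS-bla cells, 2500/well, were stimulated with 9-cis-RA at 500 or 100 nM final alongside test compound for 18 h at 37 C.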
For orientation: Quantitative high-throughput screening tests each substance at several concentrations.

The target of test [11] is Thyroid hormone receptor beta (Homo sapiens) (UniProt P10828). Briefly: qHTS assay for small molecule antagonists of thyroid hormone receptor beta signaling (AID 588547; active means well fitted inhibition curve with a large enough effect in the signal ratio, with a control signal flat, not every such curve was filed as active; the % refers to the signal ratio;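 further: cells stimulated with 0.4 nM T3 agonist during compound exposure; on the % scale 0 is the no-effect control and ±100 the full control effect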). The following applies: TR-UAS-bla HEK293, beta-lactamase ratio, antagonist mode, 18 h. The essentials:
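TR-UAS-bla GripTite HEK293 cells in 2% charcoal/dextran FBS medium were preincubated 4 h at 37 C, given compound (0.59 nM to 92 uM) plus 0.4 nM T3 (final) for 18 h, then CCF4 for 2 h at RT; Hill fit gave IC50.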

The nature of test [12]: qHTS assay for environmental chemicals that activate the Aryl hydrocarbon Receptor (AhR) signaling pathway (AID 651777). Further: nearly all actives have a fitted effect of over 15% in size. Further: potency means the concentration at half of the fitted maximal effect. On activation: % of control where 0% means no effect. The following applies: 1A2-DRE human hepatoma cells, luciferase, 24 h; activation: active compounds read high. The essentials:
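Quantitative HTS in stably transfected human liver-derived cells whose luciferase gene sits downstream of the CYP1A2 promoter and dioxin response element. After 24 hr exposure at 37 C, One-Glo luminescence was measured.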

Test [13] in a line: qHTS assay for small molecule agonists of the antioxidant response element (ARE) signaling pathway measured by Nrf2-dependant transcriptional activity (AID 720636; active means well fitted curve in the direction sought with a large enough effect in the repeat runs; an effect the other way counts as inactive or inconclusive; further: % of control where 0% means no effect). The essentials:
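Quantitative HTS format in HepG2 cells stably expressing an ARE-luciferase reporter; 16 hr compound treatment at 37 C, luciferase signal detected with ONE-Glo.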

Test [14] can be described thus: qHTS assay for small molecule antagonists of the retinoid-related orphan receptor gamma (ROR-gamma) signaling pathway - cell viability counter screen (AID 720652; active means well fitted curve in the direction sought with a large enough effect in the repeat runs; an effect the other way counts as inactive or inconclusive;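 further: CHO reporter cells with doxycycline-induced ROR-gamma expression; compound exposure lasted 16 hr before ATP read; on the % scale 0 is the no-effect control and ±100 the full control effect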). The essentials:
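ATP-based viability readout in the ROR-gamma reporter CHO cells after 16 hr compound exposure under doxycycline induction.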

Test [15] has as its target Nuclear receptor subfamily 1 group I member 2 (Rattus norvegicus) (UniProt Q9R1A7). Briefly: qHTS assay for small molecule activators of the rat pregnane X receptor (rPXR) signaling pathway (AID 651751; call rule not given here; further: 0% is about no effect). Particulars: rPXR reporter cells, luciferase (One-Glo), 24 h.
The nature of test [16]: qHTS assay for small molecule activators of the human pregnane X receptor (PXR) signaling pathway (AID 720659; call rule not given here; further: 0% is about no effect).
A short description of test [17]: Cell Viability - LYMP1-003 - Assay at 40 hr (AID 964). Further: on the % scale 0 is the no-effect control and ±100 the full control effect; nearly all actives have a fitted effect of over 60% in size. The essentials: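 Acute toxicity is scored as a concentration-dependent loss of intracellular ATP in LYMP1-003 cells (2500/well, complete medium) after 40 hr at 37 C, measured by CellTiter-Glo luminescence; AC50 values derive from standard Hill modelling.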
A short description of test [18]: Cell Viability - LYMP2-012 (AID 982).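 Further: cellular ATP by luciferase luminescence where a drop means cytotoxicity; cells exposed to compound for one day before reading; 0% = DMSO only and full loss = 92 µM tetraoctylammonium bromide; nearly all actives have a fitted effect of over 55% in size.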
The target of test [19] is Thyroid hormone receptor beta (Homo sapiens) (UniProt P10828). Put plainly: qHTS assay for small molecule agonists of thyroid hormone receptor beta signaling (AID 588545; calls by dose curve). The essentials:
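Cells (2500/well) were seeded, incubated 4 hrs at 37 C, dosed with a compound series, incubated 18 hrs, loaded with CCF4 dye for 2 hrs at RT, then read for fluorescence. Data were scaled between DMSO (0%) and 10 nM T3 (100%).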

Test [20] can be described thus: qHTS assay for small molecule disruptors of the mitochondrial membrane potential - 1 hr assay (AID 651754; calls by dose curve; further: nearly all actives have a fitted effect of over 35% in size; further: potency means the concentration at half of the fitted maximal effect). The essentials:
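In this qHTS format, a 1 hr compound treatment of HepG2 cells precedes Mito-MPS staining, and membrane potential is judged from aggregate (red) against monomer (green) fluorescence intensity.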

SMILES strings stand for the structures. Where “and” joins values, the source holds several entries; their conditions need not be identical. Equal values may be shown once. A number with no mark means an inactive call. Inconclusive results are not listed. Calls of active or inactive are those of the source. Unless noted, the call rests on the fitted dose curve; in most records, active means well fitted curve in the direction sought with a large enough effect; inconclusive means small, poorly fitted or top-dose-only effect, or another doubt; inactive means no such curve, though single readings can be large; an effect the other way counts as inactive or inconclusive.

Thyroid hormone receptor beta (Homo sapiens), sequence (P10828 whole entry, looked up): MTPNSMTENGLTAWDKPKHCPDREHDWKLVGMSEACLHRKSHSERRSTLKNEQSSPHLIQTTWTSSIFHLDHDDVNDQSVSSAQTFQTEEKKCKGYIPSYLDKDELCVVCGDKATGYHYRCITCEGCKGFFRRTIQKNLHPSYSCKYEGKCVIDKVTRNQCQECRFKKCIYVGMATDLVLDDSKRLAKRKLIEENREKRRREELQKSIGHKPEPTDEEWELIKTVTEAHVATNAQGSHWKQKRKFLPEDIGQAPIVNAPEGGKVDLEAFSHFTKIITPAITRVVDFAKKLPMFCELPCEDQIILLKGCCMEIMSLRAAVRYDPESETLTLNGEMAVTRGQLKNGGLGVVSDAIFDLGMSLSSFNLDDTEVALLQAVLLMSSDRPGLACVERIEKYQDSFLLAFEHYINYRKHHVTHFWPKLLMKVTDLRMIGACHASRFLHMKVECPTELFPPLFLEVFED
Nuclear receptor subfamily 1 group I member 2 (Rattus norvegicus), sequence (Q9R1A7 whole entry, looked up): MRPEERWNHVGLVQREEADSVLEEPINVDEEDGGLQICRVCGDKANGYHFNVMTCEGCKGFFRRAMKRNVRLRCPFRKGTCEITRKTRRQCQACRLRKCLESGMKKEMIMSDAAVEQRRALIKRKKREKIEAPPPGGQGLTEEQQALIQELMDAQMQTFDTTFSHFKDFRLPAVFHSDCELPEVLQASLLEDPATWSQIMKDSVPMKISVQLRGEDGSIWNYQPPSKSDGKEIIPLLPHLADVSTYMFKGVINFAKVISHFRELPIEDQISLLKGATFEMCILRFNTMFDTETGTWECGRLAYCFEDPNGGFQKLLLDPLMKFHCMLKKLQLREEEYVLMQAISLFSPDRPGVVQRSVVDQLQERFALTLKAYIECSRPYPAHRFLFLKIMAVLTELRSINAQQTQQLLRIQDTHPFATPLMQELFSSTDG
Retinoic acid receptor RXR-alpha (Homo sapiens), sequence (P19793 whole entry, looked up): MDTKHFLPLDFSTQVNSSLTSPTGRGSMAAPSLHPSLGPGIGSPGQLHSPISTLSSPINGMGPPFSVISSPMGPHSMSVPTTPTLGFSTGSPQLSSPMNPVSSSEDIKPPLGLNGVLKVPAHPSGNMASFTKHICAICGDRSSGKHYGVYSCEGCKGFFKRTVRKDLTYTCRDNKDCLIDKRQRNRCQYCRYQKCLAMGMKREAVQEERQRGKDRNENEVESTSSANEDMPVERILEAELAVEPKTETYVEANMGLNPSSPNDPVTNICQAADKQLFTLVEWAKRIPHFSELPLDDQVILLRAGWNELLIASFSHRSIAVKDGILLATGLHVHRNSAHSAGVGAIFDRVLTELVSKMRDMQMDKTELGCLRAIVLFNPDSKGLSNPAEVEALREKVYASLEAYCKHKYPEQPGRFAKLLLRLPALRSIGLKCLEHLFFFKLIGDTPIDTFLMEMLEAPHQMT
Peroxisome proliferator-activated receptor delta (Homo sapiens), sequence (Q03181 whole entry, looked up): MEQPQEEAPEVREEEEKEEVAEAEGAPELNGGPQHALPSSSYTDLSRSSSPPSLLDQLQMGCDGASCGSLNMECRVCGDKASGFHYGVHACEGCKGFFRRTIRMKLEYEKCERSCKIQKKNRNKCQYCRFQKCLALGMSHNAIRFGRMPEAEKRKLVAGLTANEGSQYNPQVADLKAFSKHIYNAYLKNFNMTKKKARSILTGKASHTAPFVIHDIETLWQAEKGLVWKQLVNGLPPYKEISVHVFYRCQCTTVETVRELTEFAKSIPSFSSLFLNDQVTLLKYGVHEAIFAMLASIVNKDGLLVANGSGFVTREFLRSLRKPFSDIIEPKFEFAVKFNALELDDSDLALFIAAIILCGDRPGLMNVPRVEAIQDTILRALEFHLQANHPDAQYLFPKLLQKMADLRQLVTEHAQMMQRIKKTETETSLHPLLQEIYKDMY

Take `N#CC(O)c1ccccc1` (stereo not drawn): the Potency result in test [1], in test [2], in test [4], in test [5], in test [6] and in test [7] was “inactive” in each case. The Potency result in test [13] and in test [14] was “inactive” each time. The result in test [3], in test [8], in [9] and in test [16] was inactive. Further, the max response in test [10] was 0.403%; in test [15] it was 0.679%. For the same molecule, the activity change % (negative = inhibition) in test [11] was 8.13%. Further, in [12], the activation was 0.286%.

For `Cc1ccc(N)cc1N`, the call in test [3], in test [8] and in [16] was inactive. The Potency entry in test [4], in test [17], in [5], in test [6], in test [18] and in test [19] was “inactive” throughout. Moreover, the Potency entry in test [13] and in test [14] was “inactive” in each case. In addition, the activity change % (negative = inhibition) in test [11] is 0.49% and -2.4%. Besides, the values for the Potency in test [20] and in test [12] were 23.7 µM (active) and 44.7 µM (active), respectively. Moreover, the max response in test [15] is 12.5% and 3.01%.

`ClC(Cl)(Cl)C(Cl)(Cl)Cl`: the Potency result in test [1], in test [2], in test [4], in test [17], in test [5] and in [6] was “inactive” in each case. Besides, the Potency result in [7], in test [18], in test [20], in test [13] and in test [14] was “inactive” each time. The call in test [9] and in test [16] was inactive. The max response is 8.66% in [10] and 6.05% in test [15]. In addition, the activity change % (negative = inhibition) in [11] is 3.45%. Also, in test [12], the activation is 0.18%.

In the case of `BrCC(Br)C1CCC(Br)C(Br)C1` (stereo not drawn), the Potency result in test [1], in test [4], in test [17], in test [5], in [6] and in test [7] was “inactive” each time. In addition, the Potency result in test [19], in test [20] and in test [14] was “inactive” each time. In addition, the molecule was classed as inactive in [3] and in [9]. In addition, the max response in test [10] is 18%; in test [15], -6.51%. For the same molecule, the activity change % (negative = inhibition) in test [11] was 5.99%.

Regarding `C=CCBr`, the Potency entry in test [1], in test [2], in [4], in test [17], in test [6] and in [18] was “inactive” throughout. In addition, the Potency entry in [20], in [13] and in [14] was “inactive” in each case. Also, the call in test [3], in [9] and in test [16] was inactive. Moreover, the max response in [10] is 13.2%; in test [15], 1.14%. In test [11], the activity change % (negative = inhibition) was -19.2%.

Consider `ClCCOCOCCCl`, for which the Potency entry in test [1], in test [2], in test [5], in [6], in test [7] and in [18] was “inactive” throughout. For the same molecule, the Potency result in test [19], in test [20], in test [13] and in [14] was “inactive” throughout. Further, the molecule was classed as inactive in [3], in test [9] and in test [16]. In addition, the values for the max response in test [10] and in test [15] were -0.285% and 0.986%, respectively. The activity change % (negative = inhibition) in [11] is 10.8%. In test [12], the activation is 0.193%.

Take `CC(C)(OOC(C)(C)c1ccccc1)c1ccccc1`: the Potency result in test [4], in test [5], in [6], in [7], in test [18] and in test [19] was “inactive” each time. In addition, the Potency result in test [20], in test [13] and in test [14] was “inactive” throughout. For the same molecule, the result in test [8] and in [9] was inactive. Also, the max response in test [10] is 4.95%; in [15], -3.9% and 4.2%. Further, the activity change % (negative = inhibition) in test [11] was 6.91%. Moreover, in test [12], the activation was -0.821% and 0.322%.

As to `C=CC=O`, the Potency entry in test [1], in test [4], in [6], in [7], in [19] and in test [13] was “inactive” each time. In [14], the Potency result was “inactive”. Further, the viability change, negative = cytotoxic in [2] was -91.6% (active). The molecule was classed as inactive in test [3], in [8], in test [9] and in test [16]. In addition, the activation in test [12] was 1.3%. Moreover, the max response in test [15] was 1.01%.
